In PubChem BioAssay AID624330 (Southern Research Specialized Biocontainment Screening …, 2012) one finds inhibition data, which are given here for 94 compounds.

The whole screen tested about 340,000 compounds, of which about 2,100 (0.62%) were called active. These entries were drawn from the full list. Measured potencies and affinities stand elsewhere. Unmarked numbers belong to inactive results.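 Rule for the calls: active = first-screen hits whose inhibition reached a set limit at any dose in the follow-up dose series; inconclusive = inhibition above the set first-screen limit but never retested; inactive = the rest.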

For this assay, the target named is Rac GTPase-activating protein 1 (Homo sapiens) (UniProt Q9H0H5). Nature of the assay: MgcRacGAP GTPase-activating activity inhibitors, confirmation, biochemical, ADP Hunter fluorescence, primary and confirmatory (AID 624330).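 Note: fluorescence reports GDP produced by GAP-driven GTP hydrolysis.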 To be noted: MgcRacGAP-stimulated Rac1 GTP hydrolysis, at 30 µM, stronger effect = higher value, GST-tagged Rac1 F28L mutant substrate.
Sequence of Rac GTPase-activating protein 1 (Homo sapiens) (Q9H0H5 whole entry, looked up): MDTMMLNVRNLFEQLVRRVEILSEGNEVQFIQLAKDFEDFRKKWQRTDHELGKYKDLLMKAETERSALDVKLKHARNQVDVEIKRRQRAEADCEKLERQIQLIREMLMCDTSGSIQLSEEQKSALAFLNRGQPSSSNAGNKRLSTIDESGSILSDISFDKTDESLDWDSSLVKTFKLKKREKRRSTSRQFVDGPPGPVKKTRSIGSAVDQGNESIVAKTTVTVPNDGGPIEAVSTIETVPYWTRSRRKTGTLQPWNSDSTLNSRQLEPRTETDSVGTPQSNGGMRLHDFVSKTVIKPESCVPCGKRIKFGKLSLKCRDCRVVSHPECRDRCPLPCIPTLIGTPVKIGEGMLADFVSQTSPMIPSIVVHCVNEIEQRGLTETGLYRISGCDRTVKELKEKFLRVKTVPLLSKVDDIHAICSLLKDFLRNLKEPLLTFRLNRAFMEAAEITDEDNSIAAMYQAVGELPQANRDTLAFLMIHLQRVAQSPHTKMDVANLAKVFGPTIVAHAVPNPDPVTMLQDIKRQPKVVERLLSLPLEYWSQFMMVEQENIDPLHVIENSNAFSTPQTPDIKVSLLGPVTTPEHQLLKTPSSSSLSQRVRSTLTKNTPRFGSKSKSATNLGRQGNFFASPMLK
In general, inhibition refers to the change of the read-out against control, counted positive when it falls. Consider `Cc1onc(-c2c(Cl)cccc2Cl)c1C(=O)N(C)Cc1ccccc1`, for which the inhibition is 12.4%.
The same measure for `CC(=O)N1CCN(c2ccc(NC(=O)c3ccco3)cc2Cl)CC1`: 8.65%; for `Cc1sc2nc(SCC(=O)N3CCN(CCO)CC3)n(-c3ccccc3)c(=O)c2c1C`: 6.94%.
Turning to `CCC(Oc1cc(Cl)ccc1Cl)C(=O)NN1C(=O)C2C3CCC(C3=C(C)C)C2C1=O` (centres undefined), the inhibition is 4.3%.
Next, `CCCCCCN1C[C@H](n2cc(COC(=O)c3ccccc3)nn2)[C@@H](O)C[C@@H]1c1ccc(C)cc1`: 2.5%.
As for `O=C(Nc1ccc(Cl)cc1)N[C@@H]1c2c(ccc3ccccc23)OC[C@@H]1CO`, the inhibition was -2.15%.
On to `COC(=O)c1c(-c2ccccc2)csc1NC1=NS(=O)(=O)c2ccccc21`, for which the inhibition was -0.52%.
In the case of `COc1cc(OC)c(OC)cc1/C=N/NC(=O)c1ccc(CSc2nc(C)cc(C)n2)cc1`, the inhibition was 8.78%.
Consider `COc1ccc(/C=N/NC(=O)C(=O)Nc2ccccn2)cc1OC`, for which the inhibition is 13.3%.
As for `C=CCOc1ccc(/C=N/NC(=O)C(=O)Nc2ccccn2)cc1OC`, the inhibition is -2.52%.
`COc1ccc(OC)c(/C=N/NC(=O)c2[nH]nc3c2CCc2ccccc2-3)c1`: the inhibition was -0.52%.
Next, `COc1ccc(/C=N/NC(=O)c2[nH]nc3c2CCc2ccccc2-3)cc1OC`: 11.3%; `COc1ccccc1/C=N/NC(=O)c1cccc(NC(=O)c2ccccc2C)c1`: 6.03%; `COc1cc(/C=N/NC(=O)c2cccc(NC(=O)c3ccccc3Cl)c2)ccc1O`: 28.3%.
As for `COc1ccc(/C=N/NC(=O)c2ccc(CSc3nc(C)cc(C)n3)cc2)c(OC)c1OC`, the inhibition was 5.29%.
The same measure for `C[C@@H]1CN([C@@H](C)CO)C(=O)CCCn2cc(nn2)CO[C@H]1CN(C)S(=O)(=O)c1ccc(Oc2ccccc2)nc1`: 15.5%; for `C[C@@]12C(=O)Nc3cc(Cl)ccc3C(=O)N1[C@H]1c3cc(Br)ccc3OC[C@@H]1[C@@H]2c1ccccc1`: 11.9%; for `O=C(c1cc2nc(-c3ccc(F)cc3)cc(C(F)(F)F)n2n1)N1CCOCC1`: 10.3%.
Take `CCN1C(=O)[C@H]2[C@H]3CN=C(SCc4ccc(C(=O)OC)cc4)N3[C@@](CC)(C(=O)OC)[C@H]2C1=O`: the inhibition was 6.61%.
With `O=C(Nc1ccc2nc(-c3cccnc3)[nH]c2c1)c1ccccc1F`, the inhibition was 5.15%.
Regarding `O=C(O)C1CC(c2ccc(F)cc2)=NO1` (centres undefined), the inhibition was 1.2%.
As to `CC(C)[C@H](NC(=O)OCc1ccccc1)C(=O)OCC(=O)NC1CCCCC1`, the inhibition is 10.6%.
`Cc1nonc1CN(C)C(=O)CC1C(=O)NCCN1Cc1ccccc1F` (centres undefined): the inhibition is 2.81%.
For the compound `CCN(CC)c1ccc(/C=N/NC(=O)c2c[nH]c3ccccc23)cc1`, the inhibition is 30.9%.
As for `CC(/C=C/c1ccc(O)cc1)=NNc1ccccc1`, the inhibition was 31.4%.
Consider `COc1ccc(OCCn2cc(/C=N/NC(=O)c3ccncc3)c3ccccc32)cc1`, for which the inhibition is 4.18%.
As for `COc1ccc(/C=N/Nc2ccc(C(=O)O)cc2)cc1OC`, the inhibition was 12.8%.
Next, `COc1cc(/C=C/C(=O)CC(=O)/C=C/c2ccc(O)c(OC)c2)ccc1O`: 27.8%.
Consider `CCN(CC)c1ccc(/C=N\NC(=O)c2cccc3cc[nH]c23)cc1`, for which the inhibition is 21.1%.
The same measure for `Cc1ccc(OCCn2cc(/C=N/NC(=O)c3ccncc3)c3ccccc32)cc1`: -10.1%; for `COc1cc(/C=N/Nc2ccc(C(=O)O)cc2)cc(OC)c1OC`: -9.42%.
For the compound `CN(C(=O)c1cccc(NC(=O)Cc2ccc(NC(=O)C3CCCN(S(=O)(=O)c4cccc([N+](=O)[O-])c4)C3)cc2)c1)C1CCCCC1` (centres undefined), the inhibition is 3.08%.
The same measure for `O=C(COc1ccc(Cl)cc1)NCc1nnc(SCC(=O)N2CCCc3ccccc32)o1`: 2.68%; for `COc1ccc(-c2nnc(NC(=O)Cc3ccccc3)o2)cc1`: 7.81%; for `COc1ccc(CN2CCOCCOCCOCC2)cc1`: 0.62%.
Next, `C=CCn1c(=O)c2ccccc2n2c(SCC(=O)NCCc3ccccc3)nnc12`: 6.1%.
With `CC(C)n1nc(C(=O)NCCc2ccc(S(N)(=O)=O)cc2)c2ccccc2c1=O`, the inhibition is 0.38%.
Consider `COc1ccc(CN2C(=O)c3ccccc3C2=O)cc1C(=O)OCC(=O)NC1CCCCC1`, for which the inhibition was 7.94%.
As to `c1ccc2cc(CNCc3cccc4ccccc34)ccc2c1`, the inhibition was 13%.
Turning to `O=C(COC(=O)CN1CCSC1=O)Nc1ccc(F)cc1Cl`, the inhibition was 2.57%.
`O=C(NCC1COc2ccccc2O1)c1ccc(NC(=O)C2CCCO2)cc1` (centres undefined): the inhibition is 10.6%.
In the case of `Cc1nnc(NC(=O)CCn2c(=O)oc3ccccc32)s1`, the inhibition was 4.88%.
Next, `C=CCSc1ncccc1C(=O)NCCc1ccc(Cl)cc1`: 10.4%; `COc1ccc(/C=N/NC(=O)C2(O)c3ccccc3-c3ccccc32)cc1`: 6.06%.
The same measure for `O=C(N/N=C/c1ccccc1O)C1(O)c2ccccc2-c2ccccc21`: 8.51%.
In the case of `COc1ccccc1N(CC(=O)Nc1ccc(Cc2ccncc2)cc1)S(=O)(=O)c1ccccc1`, the inhibition is 0.87%.
Consider `COc1ccc(C(=O)Nc2ccc3c(c2)n(C)c(=O)n3C)cc1OC`, for which the inhibition was 3.94%.
The same measure for `O=S(=O)(Cc1ccccc1)N1CCN(C2Cc3ccccc3C2)CC1`: 9.97%; for `CC1CCC(N2CCN(S(=O)(=O)Cc3ccccc3)CC2)CC1` (centres undefined): 7.86%.
On to `CCS(=O)(=O)N1CCN(C2CCC(C)CC2)CC1` (centres undefined), for which the inhibition is 17.9%.
On to `CCS(=O)(=O)N1CCN(C2Cc3ccccc3C2)CC1`, for which the inhibition is 13.9%.
For `Nc1cc2c(cc1Br)-c1ccccc1C2=NO`, the inhibition was 7.06%.
As for `COc1ccc(-c2nn(-c3ccccc3)cc2/C=N/Nc2ccc(Cl)c(C(=O)O)c2)cc1OC`, the inhibition was 13.5%.
Next, `N#Cc1c(-c2ccccc2)nc(N2CCN(Cc3ccccc3)CC2)[nH]c1=O`: 0.49%; `O=C(/C=C/c1cn(-c2ccccc2)nc1-c1cccnc1)NCCN1CCOCC1`: 11.7%.
Consider `O=c1oc2cc(O)ccc2cc1-c1ccccc1`, for which the inhibition is 15.9%.
Consider `O=C(O)c1cc2ccc(O)cc2oc1=O`, for which the inhibition was 4.89%.
Next, `O=C(CCCc1nc2ccccc2s1)NC(c1ccccc1)c1ccccc1`: 6.29%.
The same measure for `O=C(CN1N=C(c2ccccc2)CCC1=O)NCc1ccccc1`: 6.27%; for `COc1cc(CN(C)C(=O)C(=O)c2c[nH]c3ccccc23)ccc1O`: 8.17%; for `O=C(c1cc(-c2ccc(Cl)c(Cl)c2)on1)N1CCN(c2ccccc2)CC1`: 4.94%.
Consider `COc1ccc(NC(=O)c2ccc(NC(=O)c3cccs3)cc2)cc1`, for which the inhibition is 2.51%.
Turning to `COc1cc(NC(=O)c2cccs2)c(OC)cc1NC(=O)c1cccs1`, the inhibition is 4.2%.
In the case of `COc1ccc(NC(=O)c2cccs2)cc1`, the inhibition was 8.32%.
Consider `COc1ccccc1NC(=O)c1cccs1`, for which the inhibition was 0.52%.
With `O=C(c1ccco1)N1CCc2ccccc21`, the inhibition is 3.81%.
In the case of `COCC(C)n1c(C)cc(C(=O)CSc2ncccn2)c1C` (centres undefined), the inhibition is 8%.
Take `CN(CC1COc2ccccc2O1)C(=O)Cn1cc(C(F)(F)F)ccc1=O` (centres undefined): the inhibition was 0.56%.
For the compound `CCCCN(C)C(=O)C1CCN(CCCc2ccccc2)CC1`, the inhibition is 21.2%.
Regarding `CCCCN(C)C(=O)C1CCN(Cc2cccnc2)CC1`, the inhibition is 27.6%.
As for `CCN(CC)C(=O)C1CCN(Cc2cccc(OCc3ccccc3)c2)CC1`, the inhibition is 19.6%.
Next, `CCN(CC)C(=O)C1CCN(Cc2ccc(OCc3ccccc3)cc2)CC1`: 15.5%; `NC(=O)C1CCN(Cc2ccc(OCc3ccccc3)cc2)CC1`: 21.3%; `NC(=O)C1CCN(Cc2cccc(OCc3ccccc3)c2)CC1`: 21.4%.
Regarding `CCc1c(O)nc(SCC(=O)N2CCOCC2)n(-c2ccccc2)c1=O`, the inhibition was 9.22%.
On to `Cc1cc(NC(=O)COC(=O)CNC(=O)c2cccs2)c([N+](=O)[O-])cc1C`, for which the inhibition is 10.5%.
For the compound `O=C1OC(c2ccc(F)cc2)=N/C1=C\c1ccc(Br)o1`, the inhibition is 12.2%.
As for `NC(=O)CC(NC(=O)c1ccccc1)c1ccc(N2CCN(c3ccccn3)CC2)c([N+](=O)[O-])c1` (centres undefined), the inhibition was 6.77%.
For the compound `CC(C)CCNC(=O)CCCCn1c(=O)[nH]c2ccsc2c1=O`, the inhibition is 1.12%.
The same measure for `CCn1cc(C(=O)NC2CCCCC2)c(=O)c2ccc(C)nc21`: 6.08%; for `CCOc1ccccc1OCCCCOc1ccccc1F`: 8.35%.
Take `CCOc1ccccc1C(=O)N[C@H](C(=O)NNC(=O)c1cccs1)C(C)C`: the inhibition is 2.5%.
The same measure for `Cc1ccc(C)c(SCC(=O)NC(=O)NCc2ccccc2)c1`: 6.96%; for `Cc1ccc(NC(=O)N2CCCC2C(=O)Nc2ccc(-n3cnnn3)c(C)c2)cc1` (centres undefined): -9.47%; for `CS(=O)(=O)N1CCN(C(=O)NC23CC4CC(CC(C4)C2)C3)CC1`: -2.26%.
`CN1CCCN(C2C3CC4CC(C3)CC2C4)CC1` (centres undefined): the inhibition was 14.8%.
For `C/C(=N/OCC(=O)Nc1ccc(C)cc1C)c1cccs1`, the inhibition was 17%.
Next, `O=c1cc(-c2ccccc2[N+](=O)[O-])oc2ccccc12`: 4.61%; `Nc1c([N+](=O)[O-])c(=O)oc2ccccc12`: 3.99%.
For `CN(C)S(=O)(=O)c1cccc(C(=O)c2nccn2C)c1`, the inhibition is 2.41%.
For `Cc1ccc(C(=O)Nc2ncc(C)s2)s1`, the inhibition was 3.92%.
The same measure for `Cc1ccsc1C=Nc1ccc(O)cc1`: 18.4%; for `Cc1ccc(-c2nc(C=Nc3ccc(O)cc3)c(O)o2)cc1`: 19%; for `COc1ccccc1NS(=O)(=O)c1cc(NC(=O)c2ccc(Cl)nc2)ccc1N1CCCC1`: 9.85%.
